Results taken from PubChem BioAssay AID1029 (Sanford-Burnham Center for Chemical Genomics, 2008).
The whole screen tested about 110,000 compounds, of which about 80 (0.07%) were called active. This excerpt belongs to a sample that is enriched for actives. A number with no mark means an inactive call.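 How the source made its calls: active means inhibition above the mean of the plate negative controls plus 5 SD (cut at about 13% in these data); inactive means the rest.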

Assay: blockers of IgG-bead uptake by macrophages – imaging, J774A.1 cells, IgG beads, primary screen (AID 1029);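 further: phagocytic index as fraction of beads internalized from green versus red external bead signal; plate controls were DMSO negative control for no effect and cytochalasin-D positive control for full effect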
Settings: J774A.1 macrophage IgG-bead phagocytosis, at 5 µM, stronger effect = higher value
`CCOC(=O)C(O)(c1ccc(N)c(OC)c1)C(F)(F)F` (centres undefined) showed an inhibition of -1.1%.
`CCOC(=O)C(O)(c1ccc(NC(=O)c2ccco2)c(OC)c1)C(F)(F)F` (centres undefined) gave an inhibition of 2.8%.
With `CN(C)C(=O)Oc1ccc(OCc2cccc[n+]2C)cc1` the inhibition was -2.17%.
Work on `O=c1[nH]c(=S)n(C2CC2)c(O)c1/C=N/N1CCOCC1` yielded an inhibition of -3.16%.
